Laboratory results as given in PubChem BioAssay AID1159580 (chemical genetic matrix, 2015).
Out of some 5,500 compounds screened, about 2,000 (36%) were called active. Inconclusive results (about 18%) are left out. No stated cut-off is given here; in the data, active means normalized growth mostly below about 0.91 (no sharp cut-off); inconclusive means no clear call, values can overlap the other calls; inactive means mostly above about 0.92. The list shows a part of the results.

Assay: chemical genetic growth profiling, strain panel (AID 1159580);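 further: tested at 20 µM; growth read once vehicle control cultures reached saturation at 30 °C; 1 = growth at the plate median or of vehicle wells; lower values mean less growth of the strain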
Conditions: S. cerevisiae deletion strains, growth OD
[1] = locus YDL101C, strain DUN1, hits give low values
[2] = locus YHR030C, strain SLT2, hits give low values
[3] = locus YJL095W, strain BCK1, hits give low values
[4] = locus YOR061W, strain CKA2, hits give low values

Measured: normalized growth

CN(C)/C=C1\CSc2ccc(Cl)cc2C1=O
inactive: locus YAR019C, strain CDC15, hits give low values 0.927 | locus YBL105C, strain PKC1, hits give low values 0.957 | locus YBR135W, strain CKS1, hits give low values 0.965 | locus YBR136W, strain MEC1, hits give low values 0.949 | locus YBR160W, strain CDC28, hits give low values 0.95 | locus YDL017W, strain CDC7, hits give low values 0.953 | locus YDL028C, strain MPS1, hits give low values 0.953 | [1] 0.975 | locus YDL108W, strain KIN28, hits give low values 0.947 | locus YDL132W, strain cdc53, hits give low values 0.956 | locus YDL214C, strain PRR2, hits give low values 0.763 | locus YDR052C, strain DBF4, hits give low values 0.967 | locus YDR054C, strain cdc34, hits give low values 0.94 | locus YDR226W, strain ADK1, hits give low values 0.947 | locus YDR477W, strain SNF1, hits give low values 0.832 | locus YER133W, strain GLC7, hits give low values 0.811 | locus YFL009W, strain cdc4, hits give low values 0.944 | locus YFL029C, strain CAK1, hits give low values 0.932 | locus YFR003C, strain YPI1, hits give low values 0.952 | locus YFR028C, strain CDC14, hits give low values 0.942 | locus YGR040W, strain KSS1, hits give low values 0.832 | locus YGR052W, strain FMP48, hits give low values 0.799 | locus YGR092W, strain DBF2, hits give low values 0.824 | locus YHR079C, strain IRE1, hits give low values 0.555 | locus YHR082C, strain KSP1, hits give low values 0.758 | locus YHR205W, strain SCH9, hits give low values 0.75 | locus YIL147C, strain SLN1, hits give low values 0.928 | locus YJL128C, strain PBS2, hits give low values 1.01 | locus YJL157C, strain FAR1, hits give low values 0.775 | locus YJR016C, strain ILV3, hits give low values 0.965 | locus YJR066W, strain TOR1 (second series), hits give low values 0.728 | locus YJR066W, strain TOR1, hits give low values 0.633 | locus YKL048C, strain ELM1, hits give low values 0.937 | locus YKL067W, strain YNK1, hits give low values 0.771 | locus YKL101W, strain HSL1, hits give low values 0.861 | locus YKL193C, strain SDS22, hits give low values 0.938 | locus YKL203C, strain TOR2, hits give low values 0.886 | locus YLR133W, strain CKI1, hits give low values 0.799 | locus YLR403W, strain SFP1, hits give low values 0.792 | locus YMR001C, strain CDC5, hits give low values 0.941 | locus YMR205C, strain PFK2 (second series), hits give low values 0.872 | locus YMR277W, strain FCP1, hits give low values 0.943 | locus YNL006W, strain LST8, hits give low values 0.952 | locus YNL020C, strain ARK1, hits give low values 0.817 | locus YNL161W, strain CBK1, hits give low values 0.955 | locus YNL183C, strain NPR1, hits give low values 0.559 | locus YNL207W, strain RIO2, hits give low values 0.922 | locus YNL222W, strain SSU72, hits give low values 0.955 | locus YNL307C, strain MCK1 (second series), hits give low values 0.822 | locus YOL078W, strain AVO1, hits give low values 0.95 | locus YOL136C, strain PFK27, hits give low values 0.691 | [4] 0.831 | locus YOR119C, strain RIO1, hits give low values 0.862 | locus YOR231W, strain MKK1, hits give low values 0.595 | locus YOR329C, strain SCD5, hits give low values 0.953 | locus YPL031C, strain PHO85, hits give low values 0.825 | locus YPL153C, strain RAD53, hits give low values 0.752 | locus YPL204W, strain HRR25, hits give low values 0.802 | locus YPL209C, strain IPL1, hits give low values 0.954 | locus YPR025C, strain CCL1, hits give low values 0.962 | locus YPR106W, strain ISR1, hits give low values 0.95 | locus YPR111W, strain DBF20, hits give low values 0.947 | strain NNK1, hits give low values 0.941 | strain TSCII, hits give low values 0.942
active: locus YER123W, strain YCK3, hits give low values 0.565 | locus YFR019W, strain FAB1, hits give low values 0.771 | [2] 0.311 | [3] 0.444 | locus YLR113W, strain HOG1, hits give low values 0.537 | locus YML070W, strain DAK1, hits give low values 0.618 | locus YPL256C, strain CLN2, hits give low values 0.627

CC(=O)O[C@@H]1CC2C(C)(C)CCC[C@]2(C)C2CC[C@]3(C)C(=CC(=O)O[C@H]3c3ccoc3)[C@@]21C (some centres undefined)
inactive: locus YBR021W, strain FUR4, hits give low values 1.02 | locus YBR229C, strain ROT2, hits give low values 1.01 | locus YCL029C, strain bik1, hits give low values 1 | locus YDL035C, strain GPR1, hits give low values 1.02 | locus YDL074C, strain BRE1, hits give low values 1.01 | [1] 1.01 | locus YDL185W, strain tfp1, hits give low values 1.01 | locus YDL192W, strain arf1, hits give low values 0.999 | locus YDR101C, strain arx1, hits give low values 1.01 | locus YDR150W, strain NUM1, hits give low values 1.02 | locus YDR162C, strain NBP2, hits give low values 1 | locus YDR318W, strain mcm21, hits give low values 0.981 | locus YDR388W, hits give low values 1.01 | locus YDR502C, strain sam2, hits give low values 0.977 | locus YEL061C, strain CIN8, hits give low values 1.02 | locus YER110C, hits give low values 1.01 | locus YER155C, strain BEM2, hits give low values 1 | locus YER167W, strain BCK2, hits give low values 1.02 | locus YGL078C, strain dbp3, hits give low values 0.982 | locus YGL086W, strain mad1, hits give low values 0.984 | locus YGL248W, strain PDE1, hits give low values 1.01 | locus YGR135W, strain pre9, hits give low values 0.978 | locus YGR229C, strain SMI1, hits give low values 0.97 | locus YGR252W, strain gcn5, hits give low values 0.993 | [2] 1.02 | locus YHR079C, strain IRE1 (second series), hits give low values 1 | locus YHR094C, strain hxt1, hits give low values 1 | locus YHR129C, strain ARP1, hits give low values 1.02 | locus YHR200W, strain rpn10, hits give low values 1.01 | locus YIL066C, strain RNR3, hits give low values 1.02 | locus YIL073C, strain SPO22, hits give low values 1.02 | locus YIL125W, strain kgd1, hits give low values 1 | locus YIR030C, strain dcg1, hits give low values 1 | [3] 0.97 | locus YJL134W, strain LCB3, hits give low values 1.02 | locus YJL168C, strain set2, hits give low values 0.994 | locus YJL187C, strain SWE1 (second series), hits give low values 1 | locus YJR043C, strain POL32, hits give low values 1.05 | locus YJR075W, strain HOC1, hits give low values 1.01 | locus YKL009W, strain mrt4, hits give low values 1.03 | locus YKL068W, hits give low values 0.989 | locus YKL085W, strain MDH1 (second series), hits give low values 1.01 | locus YKL085W, strain MDH1, hits give low values 1.01 | locus YKR001C, strain vps1, hits give low values 0.967 | locus YLR039C, strain RIC1, hits give low values 0.902 | locus YLR058C, strain SHM2, hits give low values 1.01 | locus YLR102C, strain apc9, hits give low values 1 | locus YLR262C, strain YPT6, hits give low values 0.928 | locus YLR268W, strain sec22, hits give low values 0.973 | locus YLR330W, strain CHS5, hits give low values 1.02 | locus YLR342W, strain FKS1 (second series), hits give low values 0.983 | locus YLR371W, strain rom2, hits give low values 1 | locus YLR418C, strain cdc73, hits give low values 0.941 | locus YML016C, strain PPZ1, hits give low values 1.02 | locus YML032C, strain rad52, hits give low values 0.99 | locus YML124C, strain tub3, hits give low values 0.993 | locus YMR078C, strain ctf18, hits give low values 0.986 | locus YMR223W, strain ubp8, hits give low values 0.983 | locus YMR263W, strain SAP30, hits give low values 1.02 | locus YMR307W, strain GAS1, hits give low values 1.09 | locus YNL067W, strain RPL9B, hits give low values 1.01 | locus YNL128W, strain TEP1, hits give low values 1.03 | locus YNL233W, strain BNI4, hits give low values 0.948 | locus YNL250W, strain rad50, hits give low values 0.968 | locus YNL271C, strain bni1, hits give low values 1 | locus YNL298W, strain CLA4, hits give low values 0.992 | locus YNL307C, strain MCK1, hits give low values 0.992 | locus YNL322C, strain KRE1, hits give low values 1.02 | locus YNR052C, strain pop2, hits give low values 0.993 | locus YOL006C, strain TOP1, hits give low values 1.06 | locus YOL012C, strain htz1 0.86 | locus YOL147C, strain pex11, hits give low values 1.01 | [4] 1.01 | locus YOR069W, strain VPS5, hits give low values 1.02 | locus YOR136W, strain idh2, hits give low values 0.997 | locus YOR144C, strain elg1, hits give low values 0.999 | locus YOR184W, strain ser1, hits give low values 0.982 | locus YOR316C, strain cot1, hits give low values 1 | locus YPR119W, strain clb2, hits give low values 0.985 | locus YPR141C, strain kar3, hits give low values 1.01 | locus YPR163C, strain tif3, hits give low values 0.994 | locus YPR167C, strain met16, hits give low values 0.998 | strain wtn01, hits give low values 0.996
